Results: the supplement of paper PMC3414501
Counter-ions that a name gives are not always drawn.

Tested on: S. cerevisiae AD1-9 (efflux-pump deficient), vegetative growth in YPD
Test: growth sensitivity score (doubling time z-score vs DMSO controls); higher = slower growth, strongly negative scores also mark growth inhibition (complete suppression), active = hit call of the paper
Details: stock concentration (mM, diluted 1:100): 10.1; in the data active = 2 or more and inactive = the rest
Outline: (§1)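 Yeast (Saccharomyces cerevisiae BY4741 and AD1-9) was grown in rich medium in microtiter plates from a starting OD600 of 0.065, with optical density read every 15 min over 24 hours. The growth sensitivity score was the difference between compound and solvent-only means, divided by the solvent-only standard deviation. Every experiment had eight solvent-only wells.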

| SMILES | growth sensitivity score |
| --- | --- |
| CC(NC(C)(C)C)C(=O)c1cccc(Cl)c1 (stereo not given) [Amfebutamone hydrochloride] | 0.01 (inactive) |
| CC[C@@H](C(N)=O)N1CCCC1=O [Levetiracetam] | -2.51 |
| C[C@]12CC[C@H](O)CC1=CC[C@@H]1[C@@H]2CC[C@@]2(C)[C@H]1CC[C@]2(C)O [Methylandrostenediol] | 15.1 (active) |
| CCOC(=O)c1cncn1[C@H](C)c1ccccc1 [Etomidate] | 7.78 (active) |
| COc1ccc2[nH]cc(C3=CCNCC3)c2c1 | -2.3 |

Tested on: S. cerevisiae BY4741 (wild-type), vegetative growth in YPD
Test: as above
Details: stock concentration (mM, diluted 1:100): 10
Outline: as §1

| SMILES | growth sensitivity score |
| --- | --- |
| CCN(C(C)=O)c1cccc(-c2ccnc3c(C#N)cnn23)c1 [Zaleplon] | -0.43 (inactive) |
| C=C1C[C@@H]2[C@H](CC[C@]3(C)C(=O)CC[C@@H]23)[C@@]2(C)C=CC(=O)C=C12 [Exemestane] | 0.77 (inactive) |
| CNC(=O)Oc1ccc2c(c1)[C@]1(C)CCN(C)[C@@H]1N2C [Physostigmine] | -1.51 (inactive) |
| c1cncc([C@@H]2CCCN2)c1 [Nornicotine] | 0.91 (inactive) |
| COc1cc2c(cc1OC)[C@@]13CCN4CC5=CCO[C@H]6CC(=O)N2[C@H]1[C@H]6[C@H]5C[C@H]43 [Brucine] | 0.41 (inactive) |
| O=C1Nc2ccc(Cl)cc2C(c2ccccc2Cl)=NC1O (stereo not given) [Lorazepam] | -0.91 (inactive) |
| NC1=NC(=O)C(c2ccccc2)O1 (stereo not given) [Pemoline] | -1.83 (inactive) |
| Oc1ccc2c3c1O[C@H]1[C@@H](O)CC[C@@]4(O)[C@@H](C2)N(CC2CCC2)CC[C@]314 [Nalbuphine] | -0.96 (inactive) |
| CCCN1C[C@H](CSC)C[C@@H]2c3cccc4[nH]cc(c34)C[C@H]21 [Pergolide mesylate] | 2.05 (active) |
| CC[C@]1(O)CC[C@H]2[C@@H]3CCC4=CCCC[C@@H]4[C@H]3CC[C@@]21C [Ethylestrenol] | 2.86 (active) |
| CCN(CC)CCOC(=O)C(O)(c1ccccc1)c1ccccc1 [Benactyzine hydrochloride] | -0.83 (inactive) |
| NC(=O)C[S+]([O-])C(c1ccccc1)c1ccccc1 (stereo not given) [Modafinil] | -1.13 (inactive) |
| COc1ccc2[nH]cc(CCN)c2c1 [5-Methoxytryptamine] | 0.09 (inactive) |
| OC1CCCCC1N1CCC(c2ccccc2)CC1 (stereo not given) [Vesamicol hydrochloride] | -0.16 (inactive) |
| CN1C(=O)COc2c(C(=O)NC3CN4CCC3CC4)cc(Cl)cc21 (stereo not given) [Azasetron] | -0.56 (inactive) |
| Cc1nnc2n1-c1ccc(Cl)cc1C(c1ccccc1)=NC2 [Alprazolam] | 0.23 (inactive) |
| CC(O)(CS(=O)(=O)c1ccc(F)cc1)C(=O)Nc1ccc(C#N)c(C(F)(F)F)c1 (stereo not given) [Bicalutamide] | 0.66 (inactive) |
| CC(C)CC(N(C)C)C1(c2ccc(Cl)cc2)CCC1 (stereo not given) [Sibutramine hydrochloride] | 1.85 (inactive) |
| C#CCN(C)[C@H](C)Cc1ccccc1 [Selegiline] | 0.07 (inactive) |
| C[C@H]1CCC[C@H](O)CCCCCc2cc(O)cc(O)c2C(=O)O1 [Zeranol] | 1.77 (inactive) |
| C[C@]12Cc3c[nH]nc3C[C@@H]1CC[C@@H]1[C@@H]2CC[C@@]2(C)[C@H]1CC[C@]2(C)O [Stanozolol] | 1.13 (inactive) |
| CNCC(O)c1ccc(O)cc1 (stereo not given) [Synephrine] | -1.07 (inactive) |
| COc1cccc(C2(O)CCCCC2CN(C)C)c1 (stereo not given) [Tramadol] | -0.39 (inactive) |
| FC(F)(F)c1cccc(N2CCNCC2)c1 | 1.25 (inactive) |
| CCCCC/C=C\C/C=C\C/C=C\C/C=C\CCCC(=O)Nc1ccc(O)cc1 | 2.55 (active) |
